Twelve compounds from PubChem BioAssay (NCATS) can be followed below.

Molecules are shown by their SMILES. Records with an inconclusive call do not appear. The source made the active and inactive calls. Calls come from the whole dose curve; as a rule, active = well fitted inhibition curve with a large enough effect; inconclusive = small, poorly fitted or top-dose-only effect; inactive = flat fitted curve, though single readings scatter.

Common to all, as to experiment: qHTS profiling for inhibitors of Plasmodium falciparum proliferation (AID 504749); note: nearly all actives have a fitted effect of over 60% in size
Common to all, as to conditions: P. falciparum in erythrocytes, SYBR Green DNA, 72 h; series mostly up to 28.7 µM

The test system of one assay is DIV17. In a few lines: (§1)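 SYBR Green fluorescence (ex 485 nm, em 535 nm) reports parasite DNA after 72 h compound exposure of infected red cells at 0.3% parasitemia, 2.5% hematocrit; signal normalized to 0.29 uM artemisinin and vehicle wells.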
Another assay relates to DIV30. In a few lines:
as §1

The test system of the next assay is Dd2. In a few lines:
as §1

The subject of another assay is ECU. In a few lines:
as §1

A further assay deals with GB4. Put shortly:
as §1

In another assay the test system is HB3. Put shortly: as §1
Another assay deals with ICS. In a few lines:
as §1

The test system of a further assay is N140. Put shortly: as §1
The test system of the next assay is P93_24. In a few lines:
as §1

For the next assay, the system named is P94_40. In a few lines:
as §1

The test system of the next assay is PAD. Put shortly:
as §1

A further assay concerns PC15. Put shortly: as §1
The test system of the next assay is PC26. Put shortly: as §1
Another assay relates to SC27B. In a few lines:
as §1

The subject of the next assay is TAB109. Put shortly:
as §1

A further assay relates to TAB113. Put shortly:
as §1

Another assay deals with TAB165. Put shortly:
as §1

The test system of a further assay is FAB9. Put shortly: as §1
The subject of another assay is JCK. In a few lines: as §1
In a further assay the test system is PC49. In a few lines: as §1
Potency is the fitted concentration of half-maximal effect.

For `CC(C)NCC(O)c1ccc2ccccc2c1` (stereo unspecified), the Potency with DIV17 was 6.75 µM (active); in the assay on DIV30, 12 µM (active); with Dd2, 7.08 µM (active); with ECU, 3.98 µM (active); in the assay on GB4, 6.75 µM (active); with HB3, 12.6 µM (active). Besides, the Potency in the assay on ICS is 2 µM (active); in the assay with N140 it was 4.47 µM (active); in the assay with P93_24, 8.91 µM (active); in the assay on P94_40, 5.01 µM (active); in the assay on PAD, 3.98 µM (active); in the assay with PC15, 7.94 µM (active). The Potency is 7.57 µM (active) with PC26; 8.91 µM (active) with SC27B; 8.91 µM (active) in the assay with TAB109; 4.47 µM (active) in the assay with TAB113; 10 µM (active) with TAB165.
As for `CN1CCN(c2c(F)cc3c(=O)c(C(=O)O)cn4c3c2SCC4)CC1`, the Potency result in the assay on DIV17, in the assay with DIV30, with FAB9, in the assay on GB4, in the assay on HB3 and in the assay on JCK was “inactive” throughout. Further, the Potency result in the assay on PC15, in the assay with PC26, with PC49, in the assay with SC27B and in the assay with TAB113 was “inactive” in each case. Moreover, in the assay with Dd2, the Potency is 10 µM (active).
For the compound `CCNC(=O)/C=C/c1cccc(Br)c1`, the Potency entry with DIV17, in the assay with DIV30, with Dd2, with ECU, in the assay on FAB9 and with GB4 was “inactive” each time. Besides, the Potency entry in the assay with HB3, in the assay on ICS, in the assay with JCK, in the assay on N140, with P93_24 and with P94_40 was “inactive” in each case. In addition, the Potency result with PAD, with PC15, with PC26, in the assay with PC49, in the assay on SC27B and with TAB113 was “inactive” in each case.
For `C=C[C@@]1(C)CC(=O)[C@]2(O)[C@@]3(C)[C@@H](O)CCC(C)(C)[C@@H]3[C@H](O)[C@H](OC(C)=O)[C@@]2(C)O1`, the Potency result in the assay with DIV17, with DIV30, in the assay on Dd2, in the assay with ECU, in the assay on FAB9 and in the assay with GB4 was “inactive” in each case. In addition, the Potency entry in the assay on HB3, in the assay on ICS, in the assay on JCK, in the assay with N140, in the assay on P93_24 and in the assay with P94_40 was “inactive” in each case. For the same compound, the Potency result with PAD, in the assay with PC15, in the assay on PC26, in the assay on PC49, in the assay with SC27B and in the assay with TAB109 was “inactive” in each case. Further, the Potency result in the assay on TAB113 and in the assay on TAB165 was “inactive” each time.
Consider `Nc1nc(N)c(-c2ccccc2)s1`, for which the Potency result in the assay on DIV17, in the assay with DIV30, in the assay on Dd2, in the assay on ECU, with FAB9 and in the assay on GB4 was “inactive” in each case. Moreover, the Potency result in the assay with HB3, with ICS, in the assay with JCK, with N140, in the assay with P93_24 and in the assay with P94_40 was “inactive” in each case. Moreover, the Potency result in the assay with PAD, in the assay on PC15, with PC26, in the assay on PC49, in the assay with SC27B and in the assay on TAB109 was “inactive” in each case. Further, the Potency result with TAB113 and with TAB165 was “inactive” in each case.
Consider `CCCN(CCc1cccs1)[C@H]1CCc2c(O)cccc2C1`, for which the Potency was 3.01 µM (active) in the assay with DIV17; 5.36 µM (active) in the assay on DIV30; 2.51 µM (active) with Dd2; 2.82 µM (active) in the assay on ECU; 1.69 µM (active) in the assay on GB4; 10 µM (active) in the assay with HB3. The Potency is 0.794 µM (active) in the assay with ICS; 3.16 µM (active) with N140; 6.31 µM (active) with P93_24; 4.47 µM (active) in the assay on P94_40; 3.16 µM (active) in the assay on PAD; 6.31 µM (active) with PC15. Also, the Potency was 6.75 µM (active) in the assay on PC26; 11.2 µM (active) in the assay with PC49; 4.47 µM (active) with SC27B; 7.08 µM (active) in the assay on TAB109; 4.47 µM (active) with TAB113; 4.47 µM (active) in the assay on TAB165.
On to `CC(C)(C)NC[C@H](O)COc1cccc2c1CCCC2=O`, for which the Potency entry in the assay on DIV17, with DIV30, with Dd2, in the assay with ECU, in the assay on FAB9 and in the assay on HB3 was “inactive” in each case. Further, the Potency result in the assay with ICS, in the assay on JCK, with N140, in the assay with P93_24, with P94_40 and in the assay on PAD was “inactive” throughout. The Potency result with PC15, in the assay on PC26, in the assay with PC49, with SC27B, in the assay on TAB109 and in the assay on TAB113 was “inactive” each time. In addition, the Potency result with TAB165 is “inactive”.
Regarding `O=C(O)CCC(=O)Nc1ccc(S(=O)(=O)Nc2nccs2)cc1`, the Potency result in the assay on DIV17, in the assay with DIV30, in the assay on Dd2, in the assay with ECU, in the assay on FAB9 and in the assay on GB4 was “inactive” throughout. Besides, the Potency entry in the assay on HB3, with ICS, in the assay with JCK, in the assay on N140, in the assay with P93_24 and with P94_40 was “inactive” each time. The Potency result in the assay with PAD, with PC15, in the assay with PC26, in the assay on PC49, with SC27B and with TAB109 was “inactive” each time. The Potency result in the assay with TAB113 and in the assay with TAB165 was “inactive” in each case.
Regarding `CCC1Nc2cc(Cl)c(S(N)(=O)=O)cc2S(=O)(=O)N1` (stereo unspecified), the Potency result with DIV17, in the assay with DIV30, with Dd2, in the assay with ECU, with FAB9 and in the assay with GB4 was “inactive” throughout. Also, the Potency result with HB3, in the assay with ICS, in the assay with JCK, with N140, in the assay on P93_24 and in the assay on P94_40 was “inactive” throughout. The Potency entry with PAD, with PC15, in the assay on PC26, in the assay on PC49, with SC27B and in the assay on TAB109 was “inactive” throughout. In addition, the Potency result in the assay on TAB113 and in the assay on TAB165 was “inactive” in each case.
In the case of `Cc1cccc(C)c1NC(=O)c1ccccc1C(=O)O`, the Potency entry in the assay with DIV17, with DIV30, in the assay with Dd2, in the assay on ECU, in the assay on FAB9 and in the assay with GB4 was “inactive” throughout. Further, the Potency entry in the assay on HB3, in the assay on ICS, with JCK, in the assay on N140, in the assay on P93_24 and with P94_40 was “inactive” each time. The Potency result in the assay with PAD, in the assay with PC15, in the assay with PC26, with PC49, with SC27B and in the assay on TAB109 was “inactive” in each case. Moreover, the Potency entry in the assay on TAB113 and in the assay with TAB165 was “inactive” in each case.
For `CCOc1cc(OCC)c(C(=O)CCC(=O)O)cc1OCC`, the Potency entry in the assay on DIV17, with DIV30, with Dd2, in the assay with ECU, with FAB9 and in the assay on GB4 was “inactive” in each case. Further, the Potency entry with HB3, with ICS, in the assay with JCK, in the assay on N140, with P93_24 and with P94_40 was “inactive” each time. Besides, the Potency result with PAD, in the assay on PC15, in the assay with PC26, in the assay on PC49, in the assay with SC27B and with TAB109 was “inactive” in each case. For the same compound, the Potency result with TAB113 and in the assay with TAB165 was “inactive” throughout.
As for `CCCCCN=C(N)N/N=C/c1c[nH]c2ccc(OC)cc12`, the Potency in the assay with DIV17 was 1.51 µM (active); in the assay on DIV30, 12 µM (active); in the assay with Dd2 it was 3.16 µM (active); in the assay with ECU, 8.91 µM (active); in the assay with GB4, 5.36 µM (active); in the assay on HB3, 3.16 µM (active). In addition, the Potency with ICS is 1.26 µM (active); in the assay with N140, 4.47 µM (active); with P93_24, 3.16 µM (active); with P94_40, 2.82 µM (active); in the assay on PAD, 6.31 µM (active); in the assay with PC15, 5.62 µM (active). The Potency with PC26 was 12 µM (active); in the assay with SC27B, 12.6 µM (active); with TAB109, 4.47 µM (active); with TAB113 it was 10 µM (active); in the assay with TAB165, 3.55 µM (active).
